These results are taken from PubChem BioAssay (NCI).

“And” between values parts separate entries of the source, which are not always exact repeats. Equal entries are not always repeated. This is part of a sample that, as a whole, favours compounds with a hit. Of some 83,000 tested, about 20% had one in any assay.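 Cells were grown in 96-well plates and exposed to the test compound at a single concentration for 48 hours; results are reported as percent growth, with values below 10 considered active.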 A number with no mark means an inactive call. The source made the active and inactive calls.

What all share (test): NCI-60 one-dose screen, 48 h (100 = growth as untreated, 0 = no growth, -100 = all killed)
Common to all, as to conditions: 10 µM unless noted

For experiment [1], the system named is DU-145 prostate.
The subject of experiment [2] is K-562 leukemia.
In experiment [3] the test system is MALME-3M melanoma.
The subject of experiment [4] is MDA-MB-231 breast.
Experiment [5] relates to RXF 393 renal.
Experiment [6] has as its system SF-268 CNS.
The test system of experiment [7] is SF-295 CNS.
The subject of experiment [8] is SF-539 CNS.
Experiment [9] has as its system UACC-257 melanoma.
In experiment [10] the test system is M14 melanoma.

As for `NNc1ncnc2cccc(Cl)c12`, the growth in experiment [1] was 112%; in [2], 99.4%; in experiment [3], 99%; in experiment [4] it was 105%; in experiment [5] it was 103%; in experiment [6] it was 107%. Besides, the growth in [7] is 98.7%; in experiment [8], 97.2%; in experiment [9], 88.2%; in [10] it was 104%.

Turning to `CCOP(=O)(OCC)/C(C#N)=C/c1c(C)[nH]c2ccccc12`, the growth in experiment [1] is 107%; in experiment [2] it was 94.6%; in [3], 105%; in [4], 90.4%; in [5], 108%; in experiment [6], 102%. Besides, the growth in experiment [7] is 95.1%; in [8], 99%; in [9], 92.6%; in experiment [10] it was 92.4%.

With `Cc1ccc(C(=O)c2ccc(C)cc2)cc1`, the growth was 102% and 103% in experiment [1]; 103% and 110% in experiment [2]; 108% and 93.2% in experiment [3]; 103% and 106% in [4]; 88% and 95.8% in experiment [5]; 94.8% and 98% in experiment [6]. For the same compound, the growth in experiment [7] is 94.4% and 103%; in experiment [8], 85.3% and 97.6%; in [9], 92.6% and 114%; in experiment [10], 101%.

Turning to `Nc1c(S(=O)(=O)O)cc(Br)c2c1C(=O)c1ccccc1C2=O`, the growth is 106% and 116% in [1]; 101% and 96.6% in [2]; 97.6% and 116% in experiment [3]; 115% and 107% in experiment [4]; 111% and 98.7% in experiment [5]; 102% and 106% in [6]. For the same compound, the growth in [7] was 104% and 100%; in experiment [8], 104% and 101%; in [9] it was 83.3%; in experiment [10] it was 117% and 110%.

Consider `CCCC(=O)Oc1ccc2ccccc2c1`, for which the growth in experiment [1] is 111%; in experiment [2], 95.7%; in experiment [3] it was 111%; in experiment [4], 95.8%; in [5], 112%; in experiment [6] it was 105%. For the same compound, the growth is 96.7% in experiment [7], 98.3% in experiment [8], 90.8% in [9] and 97.5% in experiment [10].

Turning to `CCc1ccc(OC(=O)CCl)cc1`, the growth in experiment [1] was 102%; in experiment [2], 102%; in [3], 96.9%; in experiment [4] it was 99.4%; in [5], 113%; in [6], 95.3%. Further, the growth is 97.8% in [7], 99% in experiment [8], 103% in [9] and 96.3% in [10].

`COc1ccc(/C=C/C(=O)O)cc1OC`: the growth was 108% and 111% in experiment [1]; 96.7% and 105% in experiment [2]; 103% and 122% in experiment [3]; 100% and 108% in experiment [4]; 107% and 111% in experiment [5]; 108% and 99.3% in [6]. The growth in experiment [7] is 107% and 105%; in experiment [8], 102% and 105%; in experiment [9], 104% and 102%; in experiment [10] it was 101% and 106%.

On to `Nc1ccc2ccc(NS(=O)(=O)N3CCCCC3)cc2c1`, for which the growth in [1] was 12.7%; in experiment [2] it was 8.04% (active); in experiment [3], 45.3%; in [4] it was 11.8%; in [5] it was 51.4%; in experiment [6], 32.3%. For the same compound, the growth in experiment [7] is 15.1%; in experiment [8] it was -21.7% (active); in experiment [9] it was 87.7%; in experiment [10], 11.2%.

Take `COc1cc2oc3cc(=O)cc4oc(-c5ccccc5)cc(c2c2c1CCC(c1ccccc1)O2)c43` (stereo not given): the growth in experiment [1] is 79.7%; in [2], 42.1%; in experiment [3], 117%; in experiment [4], 75.8%; in experiment [5], 78.6%; in experiment [6], 85.1%. Further, the growth is 70.5% in experiment [7], 78.7% in experiment [8], 99.9% in experiment [9] and 88.2% in experiment [10].

As to `Nc1[nH][nH]c(=O)c1N=Nc1ccccc1`, the growth in experiment [1] was 109% and 111%; in [2] it was 137% and 92.5%; in experiment [3] it was 128% and 115%; in [4], 93.8% and 119%; in experiment [5], 123% and 107%; in experiment [6], 103% and 114%. Moreover, the growth in experiment [7] was 111% and 114%; in experiment [8], 102% and 106%; in experiment [9], 109%; in experiment [10], 102% and 112%.

Consider `Clc1ccc2c(c1)N(C1CCCN(Cc3ccccc3)C1)c1ccccc1S2` (stereo not given), for which the growth is 74.1% in [1]; 18.5% in experiment [2]; 78.4% in experiment [3]; 51.8% in [4]; -15.7% (active) in experiment [5]; 39.2% in experiment [6]. Besides, the growth in experiment [7] was 77.6%; in [8] it was 40.8%; in [9] it was 55.1%; in experiment [10], -26.9% (active).
